From PubChem
Insulin prom inh: TRM-6 insulin promoter activity inhibition. TRM-6 cells (human fetal islet line), insulin promoter-eGFP reporter, imaging; reporter expression induced with tamoxifen. inhibition, % at 2 µM. 130,000 tested, 0.9% active;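 active = inhibition above the mean plus 3 SD, with well images judged a real hit on visual review, cut at about 60% in these data, passing the limit was not always enough; inconclusive = inhibition over the cutoff but images rejected on review; inactive = inhibition not above the cutoff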
Ins promoter up: MIN6 insulin promoter up-regulation | z-score at 5 µM | AID 1625 | 190,000 tested, 0.3% active | MIN6 insulin promoter-GFP reporter, high-content imaging; hits give high values;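 active = z-score above 3 at 5 µM with at least 500 cells counted in the well; inconclusive = wells under 500 cells, flagged as cytotoxic or low count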
HSV augment: HSV replication enhancement; maximum fold increase; AID 1956; HSV replication augmentation in cells, fold increase; 220,000 tested, 0.005% active; in the data active = maximum fold increase above about 1.5; inconclusive = no clear call, values can overlap the other calls; tested in PC3 cells
ROMK mod: modulators of human ROMK potassium channel; P48048; B-score at 10 µM; Tet-inducible ROMK, thallium flux fluorescence; actives lie on both sides; 130,000 tested, 2% active;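 active = signal ratio slope over the read window, or its plate-corrected B-score, at least 3 SD from the plate mean, either direction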;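 also: B-score of the F/F0 ratio slope over 7 to 12 s after thallium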
Target sequence (P48048 whole entry, looked up): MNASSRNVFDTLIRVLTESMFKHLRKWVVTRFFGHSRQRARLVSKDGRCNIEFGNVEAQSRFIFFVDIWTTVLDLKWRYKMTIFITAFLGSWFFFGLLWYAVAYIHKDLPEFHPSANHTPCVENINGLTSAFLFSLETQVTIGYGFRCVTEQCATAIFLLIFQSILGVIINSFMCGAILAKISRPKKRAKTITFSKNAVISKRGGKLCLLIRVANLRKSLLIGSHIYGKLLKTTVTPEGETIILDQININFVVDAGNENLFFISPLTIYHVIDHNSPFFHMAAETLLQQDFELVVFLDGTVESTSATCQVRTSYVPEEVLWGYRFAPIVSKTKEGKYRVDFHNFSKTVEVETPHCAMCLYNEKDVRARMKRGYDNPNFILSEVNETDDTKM
TbHK1 inh: T. brucei hexokinase 1 inhibition | 220,000 tested, 0.11% active | recombinant TbHK1, G6PDH-coupled NADH A340 | inhibition, % at 10 µM;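 active = inhibition of 50% or more in the single-dose primary screen; inactive = inhibition below 50%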
ROMK retest: human ROMK channel modulation, retest confirmation; shares compounds with ROMK mod; ROMK thallium flux, fluorescence ratio; hits give low values; 3,000 tested, 54% active; normalized thallium flux (F/F0 slope) at 10 µM;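 active = Flux at 10 µM at least 3 SD below or above vehicle control mean in one or both replicates; inconclusive = no clear call, values can overlap the other calls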
Active calls of the source: *. The entries come from a sample that favours hits as a whole.

Screening COc1cccc(/C=N/n2c(C)nc3ccccc32)c1OC returned Insulin prom inh -27, Ins promoter up 0.9, HSV augment inactive, ROMK mod -2.7, TbHK1 inh -11 and ROMK retest 0.074.
`CC1C(=O)C(C)C(c2ccc([N+](=O)[O-])cc2)NC1c1ccc([N+](=O)[O-])cc1` (stereo not given) gave HSV augment inactive, ROMK mod 0.47 and TbHK1 inh -9.
For O=C(CCC1N=C2c3ccccc3N=C(SCc3ccc(Cl)cc3)N2C1=O)NCc1ccco1 (stereo not given) the results were Insulin prom inh -35, Ins promoter up -0.79, HSV augment inactive, ROMK mod -4.1*, TbHK1 inh -9 and ROMK retest 0.061*.
Screening Cc1ccc(C(C[N+](=O)[O-])Sc2ccc(N)cc2)cc1 (stereo not given) returned Ins promoter up 0.06, HSV augment inactive and TbHK1 inh -14.
For COc1cc2c(cc1OC)CN(c1nc(CN3CCOCC3)nc3sc4c(c13)CCCC4)CC2 the results were Insulin prom inh 23, Ins promoter up -1.3, HSV augment inactive, ROMK mod -2.4 and TbHK1 inh -16.
Screening CCC(=O)N(Cc1cc(=O)[nH]c2ccccc12)c1ccc(C)cc1 returned Ins promoter up -0.45, HSV augment inactive and TbHK1 inh -14.
For Cc1cc(C)n2nc(SCC(=O)c3ccccc3)nc2n1 the results were Insulin prom inh 34, Ins promoter up 0.01, HSV augment inactive, ROMK mod 0.34 and TbHK1 inh -4.
O=C(O)c1ccc(Sc2nnc3ccccn23)c([N+](=O)[O-])c1 was read as Ins promoter up 1.3, HSV augment inactive and TbHK1 inh -20.
For CCOc1ccc(C(C)=O)cc1CN1C(=O)NC2(CCCCCCC2)C1=O the results were Ins promoter up -0.96, HSV augment inactive, ROMK mod -1.8 and TbHK1 inh -5.
CC(=O)N/N=C(\C)C1COc2ccccc2O1 (stereo not given) was read as Ins promoter up 0.48, HSV augment inactive and TbHK1 inh -6.
COc1cc(/C=C2\SC(c3ccccc3)=NC2=O)cc(Cl)c1O was read as Ins promoter up -0.2, HSV augment inactive, ROMK mod 3.2*, TbHK1 inh -7 and ROMK retest 0.066*.
Screening COC(=O)/C(=C/c1cn(C)c2ccccc12)[N+](=O)[O-] returned Insulin prom inh -230, Ins promoter up 0.99, TbHK1 inh 2 and ROMK retest 0.042*.
Cc1ccc(C(=O)N2CCN(CCNC(=O)C(=O)NC(C)C)CC2)cc1 was read as Ins promoter up -0.1, HSV augment inactive, ROMK mod 0.36 and TbHK1 inh -9.
O=C1ON=C(c2cccc([N+](=O)[O-])c2)/C1=C/c1ccc(O)cc1 was read as Insulin prom inh -33, Ins promoter up 0.44, HSV augment inactive, ROMK mod -4.6*, TbHK1 inh -32 and ROMK retest 0.065*.
`O=C(COC(=O)/C=C/c1ccc(S(=O)(=O)N2CCOCC2)cc1)NCc1ccc(F)cc1` gave Ins promoter up 0.05, HSV augment inactive, ROMK mod 5*, TbHK1 inh -9 and ROMK retest 0.09.
`CCC1Oc2ccc(C)cc2N(CC(=O)NCCN2C(C)CCCC2C)C1=O` (stereo not given) gave Insulin prom inh -4, Ins promoter up -0.23, HSV augment inactive, ROMK mod -0.068 and TbHK1 inh 4.
`COc1ccccc1NC(=O)/C=C/c1ccc2c(c1)OCO2` gave Ins promoter up 0.25, HSV augment inactive, ROMK mod 5.1*, TbHK1 inh -24 and ROMK retest 0.091.
For O=C1NC(=O)/C(=C\c2ccc(N3CCOCC3)o2)N1 the results were Ins promoter up 0.58, HSV augment inactive, ROMK mod -3.6*, TbHK1 inh -13 and ROMK retest inconclusive.
For O=C(O)c1ccc(S(=O)(=O)Nc2ccc(O)c(Sc3nc4ccccc4s3)c2)cc1 the results were Ins promoter up -0.11, HSV augment inactive, ROMK mod -0.027 and TbHK1 inh -3.
For O=C(O)CCC(NC(=O)C1CCCN1C(=O)OCc1ccccc1)C(=O)O (stereo not given) the results were HSV augment inactive, ROMK mod 1.5*, TbHK1 inh 1 and ROMK retest 0.084.
Screening OCCN1CCN(CCCN2c3ccccc3Sc3ccc(C(F)(F)F)cc32)CC1 returned Insulin prom inh 5, HSV augment inactive and TbHK1 inh -30.
